Results reported in PubChem BioAssay (NCI).
About 83,000 compounds went through this panel and 20% of them were active in at least one assay; those are over-represented in the sample as a whole.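 Cell lines were cultured in 96-well plates, exposed to a single compound concentration, and assessed for percent growth 48 hours later.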 A number with no mark means an inactive call. The source made the active and inactive calls. How the source made its calls: active means growth percent below 10; inactive means the rest.

What follows are molecules tested on UO-31 renal (assay: NCI-60 one-dose screen, 48 h (100 = growth as untreated, 0 = no growth, -100 = all killed)). Settings: 10 µM unless noted.
COc1ccc2c(c1)c(CC(=O)[Se]CC(=O)O)c(C)n2C(=O)c1ccc(Cl)cc1 showed a growth of 94.4%.
Molecule CN(C)CCNC(=O)c1ccc(-c2nc3ccc4[nH]ncc4c3c3c2COCC3)cc1 has a growth of 82.9%.
With COc1ccc2c(c1)c(CC(=O)[Se]CCC#N)c(C)n2C(=O)c1ccc(Cl)cc1 the growth was -21.7% (active).
CN1CCN(Cc2ccc(NC(=O)c3cncc(C#Cc4cnc5ccc(OCC(C)(C)O)nn45)c3)cc2C(F)(F)F)CC1 was tested, and the growth was -87.9% (active).
CNC(=O)c1cc(N2CCc3cc(NC(=O)Nc4ccc(Cl)c(C(F)(F)F)c4)ccc32)ccn1 was tested, and the growth was 68.4%.
O=C(CSc1nc2ccccc2c(=O)n1-c1ccc(Cl)cc1)N/N=C/c1ccc(N2CCCCC2)cc1 gave a growth of 53%.
Molecule CCOc1ccc(C(=O)Nc2ncc(Cc3ccc(F)cc3)s2)cc1 has a growth of 41.9%.
Molecule Cc1c(Cl)cccc1S(=O)(=O)Nc1ccc2c(c1)C(=O)N(C1CCC(=O)NC1=O)C2=O (configuration not stated) has a growth of 44%.
In the case of CC/C(=C/c1cc(OC)ccc1O)c1ccc2cc(OC)ccc2[o+]1, the growth is reported as 68.7%.
With COc1c(N2CC3CCCNC3C2)c(F)cc2c(=O)c(C(=O)N/N=C/c3ccc4c(c3)OCO4)cn(C3CC3)c12 (configuration not stated) the growth was 64.9%.
CN1CCN(Cc2ccc(NC(=O)c3cncc(C#Cc4cnc5ccc(OCC6(C)COC6)nn45)c3)cc2C(F)(F)F)CC1 was tested, and the growth was -91.8% (active).
Molecule O=C(NNc1nc2cc(F)c(F)cc2n2cccc12)c1cnccn1 has a growth of 23.3%.
